For 23 molecules, fold change permeability results are on record in PubChem BioAssay.

SMILES strings stand for the structures. Active and inactive are the calls of the source. Rule as the data show it: active = fold change permeability below about 0.7 or above about 1.3; inactive = in between.

The experiment is described as follows: compounds altering in vitro BBB leakiness – cell-based, FITC-avidin fluorescence, HTS, primary screen (AID 1963498). Also: test concentration not given here. Particulars: brain endothelial barrier, actives lie on both sides.
Regarding `CN1Cc2sccc2C(c2ccc(O)c(O)c2)C1` (stereo not drawn), the fold change permeability was 1 (inactive). The same measure for `NS(=O)(=O)c1cc2c(cc1Cl)NC(C1CC3C=CC1C3)NS2(=O)=O` (stereo not drawn): 1.3 (active); for `NC(=O)OCC(COC(N)=O)c1ccccc1`: 0.8 (inactive).

`COC(=O)C(C)(N)Cc1ccc(O)cc1` (stereo not drawn): the fold change permeability was 0.8 (inactive). With `FC(F)(F)c1ccccc1-n1ccnc1`, the fold change permeability is 1.2 (inactive). Turning to `CCN(Cc1ccncc1)C(=O)C(CO)c1ccccc1` (stereo not drawn), the fold change permeability is 1.6 (active). The same measure for `N=C(N)SCCN`: 1.1 (inactive); for `CNCC(O)c1ccc(O)c(O)c1` (stereo not drawn): 0.8 (inactive); for `CN1[C@@H](CC(=O)c2ccccc2)CCC[C@H]1C[C@H](O)c1ccccc1`: 1.3 (active). As for `CN(C)c1ccc(/C=C2\C(=O)Nc3ccccc32)cc1`, the figure is 1.6 (active); as for `CCCN(CC1CC1)c1nc(C)nc(Nc2c(Cl)cc(Cl)cc2Cl)c1Cl`, 1.3 (active); as for `CC1=C(/C=C/C(C)=C/C=C/C(C)=C\C(=O)O)C(C)(C)CCC1`, 1.4 (active). As for `O=[N+]([O-])c1ccc(CNc2nc(NCc3cccc(C(F)(F)F)c3)nc3nc[nH]c23)cc1`, the fold change permeability was 1.3 (active). As for `CCNCc1nc2c(N)nc3ccccc3c2n1CC(C)(C)O`, the figure is 1.1 (inactive); as for `COc1ccc(S(=O)(=O)Nc2c(C)cc(C)cc2C)cc1`, 1.4 (active); as for `CC1(C)CCC(NC(=O)[C@@H](N)CCC(=O)O)CC1`, 0.9 (inactive).

Turning to `COc1ccc(OCC2c3cc(OC)c(OC)cc3CCN2C(=O)c2cccc(Cl)c2)cc1` (stereo not drawn), the fold change permeability is 1.6 (active). The same measure for `COc1ccc(C2(CNC(=O)c3ccc(NC(=O)c4ccco4)cc3)CCOCC2)cc1`: 0.7 (active); for `O=C(CCCN1CCC(O)(c2cccc(C(F)(F)F)c2)CC1)c1ccc(F)cc1`: 1.6 (active). As to `O=C(c1cccc(-c2ccc(-c3cn(C(=O)N4CCCCC4c4ccccc4)nn3)cc2)c1)N1CCCCC1` (stereo not drawn), the fold change permeability is 1.1 (inactive).

As for `CCSC(=N)N`, the fold change permeability was 1.1 (inactive). The same measure for `NOCC(=O)O`: 0.9 (inactive); for `Clc1ccc(N2CCN(Cc3c[nH]c4ncccc34)CC2)cc1`: 1.4 (active).
